# Assay results taken from the supplement of paper PMC4466140.
# Assays:
# Assay in all cases: SPOT peptide array binding signal intensity (averaged, normalized) (arbitrary units (background-subtracted, floor 0; scale differs between SH3 domains)); higher = stronger binding of the SH3 domain to the peptide
# [1] = target: SpBzz1-D2
# How it was run: (§1)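 Cellulose membranes carried synthetic 15-mer peptides with cysteines swapped for serines. These were incubated overnight at 4°C with 10 μg/ml of GST-fused SH3 domains from four yeast species in TBS-based blocking buffer. Binding signal, detected with anti-GST antibody and quantified in Genespotter, is the normalized, background-subtracted spot intensity averaged over replicates, in arbitrary units specific to each domain.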
# [2] = target: SpCyk3
# How it was run: as §1
# [3] = target: SpHof1
# How it was run: as §1
# [4] = target: SpHof1-2
# How it was run: as §1
# [5] = target: SpHof1-3
# How it was run: as §1
# [6] = target: SpHse1
# How it was run: as §1
# [7] = target: SpLsb1
# How it was run: as §1
# [8] = target: SpLsb4
# How it was run: as §1
# [9] = target: SpMyo1
# How it was run: as §1
# [10] = target: SpNbp2
# How it was run: as §1
# [11] = target: SpPex13
# How it was run: as §1
# [12] = target: SpRvs167
# How it was run: as §1
# [13] = target: SpSla1-D1-D2
# How it was run: as §1
# [14] = target: SpSla1-D3
# How it was run: as §1
# [15] = target: AgAbp1
# How it was run: as §1
# [16] = target: AgBbc1
# How it was run: as §1
# [17] = target: AgBem1-D1
# How it was run: as §1
# [18] = target: AgBzz1-D1
# How it was run: as §1
# [19] = target: AgBzz1-D2
# How it was run: as §1
# [20] = target: AgCyk3
# How it was run: as §1
# [21] = target: AgFus1
# How it was run: as §1
# [22] = target: AgHof1
# How it was run: as §1
# [23] = target: AgHse1
# How it was run: as §1
# [24] = target: AgLsb1
# How it was run: as §1
# [25] = target: AgLsb4
# How it was run: as §1
# [26] = target: AgMyo5
# How it was run: as §1
# [27] = target: AgNbp2
# How it was run: as §1
# [28] = target: AgRvs167
# How it was run: as §1
# [29] = target: AgSho1
# How it was run: as §1
# [30] = target: AgSla1-D1-D2
# How it was run: as §1
# [31] = target: AgSla1-D3
# How it was run: as §1
# [32] = target: CaAbp1-D1
# How it was run: as §1
# [33] = target: CaAbp1-D2
# How it was run: as §1
# [34] = target: CaBbc1
# How it was run: as §1
# [35] = target: CaBem1-D1
# How it was run: as §1
# [36] = target: CaBzz1-D1
# How it was run: as §1
# [37] = target: CaBzz1-D2
# How it was run: as §1
# [38] = target: CaCyk3
# How it was run: as §1
# [39] = target: CaFus1
# How it was run: as §1
# [40] = target: CaHof1
# How it was run: as §1
# [41] = target: CaHse1
# How it was run: as §1
# [42] = target: CaLsb1
# How it was run: as §1
# [43] = target: CaLsb4
# How it was run: as §1
# [44] = target: CaMyo5
# How it was run: as §1
# [45] = target: CaNbp2
# How it was run: as §1
# [46] = target: CaRvs167
# How it was run: as §1
# [47] = target: CaRvs167-3
# How it was run: as §1
# [48] = target: CaSho1
# How it was run: as §1
# [49] = target: CaSla1-D1-D2
# How it was run: as §1
# [50] = target: CaSla1-D3
# How it was run: as §1
# [51] = target: ScAbp1
# How it was run: as §1
# [52] = target: ScBbc1
# How it was run: as §1
# [53] = target: ScBem1-D1
# How it was run: as §1
# [54] = target: ScBzz1-D1
# How it was run: as §1
# [55] = target: ScBzz1-D2
# How it was run: as §1
# [56] = target: ScCyk3
# How it was run: as §1
# [57] = target: ScFus1
# How it was run: as §1
# [58] = target: ScHof1
# How it was run: as §1
# [59] = target: ScHse1
# How it was run: as §1
# [60] = target: ScLsb1
# How it was run: as §1
# [61] = target: ScLsb2
# How it was run: as §1
# [62] = target: ScLsb3
# How it was run: as §1
# [63] = target: ScLsb4
# How it was run: as §1
# [64] = target: ScMyo3
# How it was run: as §1
# [65] = target: ScMyo5
# How it was run: as §1
# [66] = target: ScNbp2
# How it was run: as §1
# [67] = target: ScPex13
# How it was run: as §1
# [68] = target: ScRvs167
# How it was run: as §1
# [69] = target: ScSho1
# How it was run: as §1
# [70] = target: ScSla1-D1-D2
# How it was run: as §1
# [71] = target: ScSla1-D3
# How it was run: as §1
# [72] = target: SpAbp1-D1
# How it was run: as §1
# [73] = target: SpBbc1
# How it was run: as §1
# [74] = target: SpBzz1-D1
# How it was run: as §1
binder,measurement,setting,value
VNFRRIPTGPDSPPT,SPOT peptide array binding signal intensity,[1],0.25
same,SPOT peptide array binding signal intensity,[2],≤ 0
same,SPOT peptide array binding signal intensity,[3],178
same,SPOT peptide array binding signal intensity,[4],6
same,SPOT peptide array binding signal intensity,[5],0.75
same,SPOT peptide array binding signal intensity,[6],192
same,SPOT peptide array binding signal intensity,[7],≤ 0
same,SPOT peptide array binding signal intensity,[8],27.5
same,SPOT peptide array binding signal intensity,[9],2.5
same,SPOT peptide array binding signal intensity,[10],14.5
same,SPOT peptide array binding signal intensity,[11],≤ 0
same,SPOT peptide array binding signal intensity,[12],10.7
same,SPOT peptide array binding signal intensity,[13],≤ 0
same,SPOT peptide array binding signal intensity,[14],≤ 0
GTIARPLFLVVLFFI,SPOT peptide array binding signal intensity,[15],≤ 0
same,SPOT peptide array binding signal intensity,[16],1.25
same,SPOT peptide array binding signal intensity,[17],33
same,SPOT peptide array binding signal intensity,[18],18
same,SPOT peptide array binding signal intensity,[19],13.5
same,SPOT peptide array binding signal intensity,[20],8
same,SPOT peptide array binding signal intensity,[21],1900
same,SPOT peptide array binding signal intensity,[22],0.75
same,SPOT peptide array binding signal intensity,[23],428
same,SPOT peptide array binding signal intensity,[24],≤ 0
same,SPOT peptide array binding signal intensity,[25],580
same,SPOT peptide array binding signal intensity,[26],0.5
same,SPOT peptide array binding signal intensity,[27],57
same,SPOT peptide array binding signal intensity,[28],1.33
same,SPOT peptide array binding signal intensity,[29],338
same,SPOT peptide array binding signal intensity,[30],≤ 0
same,SPOT peptide array binding signal intensity,[31],1.75
same,SPOT peptide array binding signal intensity,[32],56.5
same,SPOT peptide array binding signal intensity,[33],28.5
same,SPOT peptide array binding signal intensity,[34],2
same,SPOT peptide array binding signal intensity,[35],15.5
same,SPOT peptide array binding signal intensity,[36],88
same,SPOT peptide array binding signal intensity,[37],23.5
same,SPOT peptide array binding signal intensity,[38],10
same,SPOT peptide array binding signal intensity,[39],3640
same,SPOT peptide array binding signal intensity,[40],16.5
same,SPOT peptide array binding signal intensity,[41],126
same,SPOT peptide array binding signal intensity,[42],1.25
same,SPOT peptide array binding signal intensity,[43],≤ 0
same,SPOT peptide array binding signal intensity,[44],4.5
GKKVRPLLVLLLSRA,SPOT peptide array binding signal intensity,[15],≤ 0
same,SPOT peptide array binding signal intensity,[16],≤ 0
same,SPOT peptide array binding signal intensity,[17],≤ 0
same,SPOT peptide array binding signal intensity,[18],23.5
same,SPOT peptide array binding signal intensity,[19],2
same,SPOT peptide array binding signal intensity,[20],5
same,SPOT peptide array binding signal intensity,[21],3030
same,SPOT peptide array binding signal intensity,[22],0.5
same,SPOT peptide array binding signal intensity,[23],1180
same,SPOT peptide array binding signal intensity,[24],≤ 0
same,SPOT peptide array binding signal intensity,[25],702
same,SPOT peptide array binding signal intensity,[26],≤ 0
same,SPOT peptide array binding signal intensity,[27],280
same,SPOT peptide array binding signal intensity,[28],1.5
same,SPOT peptide array binding signal intensity,[29],795
same,SPOT peptide array binding signal intensity,[30],≤ 0
same,SPOT peptide array binding signal intensity,[31],1
same,SPOT peptide array binding signal intensity,[32],208
same,SPOT peptide array binding signal intensity,[33],134
same,SPOT peptide array binding signal intensity,[34],0.5
same,SPOT peptide array binding signal intensity,[35],≤ 0
same,SPOT peptide array binding signal intensity,[36],45
same,SPOT peptide array binding signal intensity,[37],8
same,SPOT peptide array binding signal intensity,[38],9
same,SPOT peptide array binding signal intensity,[39],3530
same,SPOT peptide array binding signal intensity,[40],1.5
same,SPOT peptide array binding signal intensity,[41],120
same,SPOT peptide array binding signal intensity,[42],≤ 0
same,SPOT peptide array binding signal intensity,[43],7.5
same,SPOT peptide array binding signal intensity,[44],≤ 0
same,SPOT peptide array binding signal intensity,[45],1520
same,SPOT peptide array binding signal intensity,[46],28.3
same,SPOT peptide array binding signal intensity,[47],50.8
same,SPOT peptide array binding signal intensity,[48],562
same,SPOT peptide array binding signal intensity,[49],≤ 0
same,SPOT peptide array binding signal intensity,[50],28
same,SPOT peptide array binding signal intensity,[51],3.5
same,SPOT peptide array binding signal intensity,[52],≤ 0
same,SPOT peptide array binding signal intensity,[53],≤ 0
same,SPOT peptide array binding signal intensity,[54],18
same,SPOT peptide array binding signal intensity,[55],104
same,SPOT peptide array binding signal intensity,[56],41
same,SPOT peptide array binding signal intensity,[57],1690
same,SPOT peptide array binding signal intensity,[58],≤ 0
same,SPOT peptide array binding signal intensity,[59],1540
same,SPOT peptide array binding signal intensity,[60],≤ 0
same,SPOT peptide array binding signal intensity,[61],≤ 0
same,SPOT peptide array binding signal intensity,[62],97
same,SPOT peptide array binding signal intensity,[63],≤ 0
same,SPOT peptide array binding signal intensity,[64],≤ 0
same,SPOT peptide array binding signal intensity,[65],≤ 0
same,SPOT peptide array binding signal intensity,[66],237
same,SPOT peptide array binding signal intensity,[67],≤ 0
same,SPOT peptide array binding signal intensity,[68],9.67
same,SPOT peptide array binding signal intensity,[69],1560
same,SPOT peptide array binding signal intensity,[70],≤ 0
same,SPOT peptide array binding signal intensity,[71],5.5
same,SPOT peptide array binding signal intensity,[72],52.5
same,SPOT peptide array binding signal intensity,[73],0.5
same,SPOT peptide array binding signal intensity,[74],21.5
same,SPOT peptide array binding signal intensity,[1],≤ 0
same,SPOT peptide array binding signal intensity,[2],7
same,SPOT peptide array binding signal intensity,[3],157
same,SPOT peptide array binding signal intensity,[4],27.8
same,SPOT peptide array binding signal intensity,[5],758
same,SPOT peptide array binding signal intensity,[6],1200
same,SPOT peptide array binding signal intensity,[7],≤ 0
same,SPOT peptide array binding signal intensity,[8],41
same,SPOT peptide array binding signal intensity,[9],3.75
same,SPOT peptide array binding signal intensity,[10],1290
same,SPOT peptide array binding signal intensity,[11],3
same,SPOT peptide array binding signal intensity,[12],6.83
same,SPOT peptide array binding signal intensity,[13],1
same,SPOT peptide array binding signal intensity,[14],≤ 0
